# CtBP-E1A blk – CtBP/E1A binding inhibition. AlphaScreen GST-E1A/His-CtBP binding, 1536-well; hits give low values. activity change, % (no concentration beside the values). 340,000 tested, 0.49% active; in the data active = activity change below about -65%; inconclusive = mostly about -30% to -63%
#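 In 5 uL wells, 23 nL compound meets equimolar GST-E1A and His-CtBP (5X stock 125 nM each) for 2 h, 37 °C. Beads (5X, 50 ug/mL) then 1 h, 37 °C, dark.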
# DT40 TDP1 no CPT – qHTS for Inhibitors of human tyrosyl-DNA phosphodiesterase 1 (TDP1): qHTS in cells in absence of CPT | 420,000 tested, 15% active | Potency, µM (series often up to 46.2 µM), without a hit: at the top dose activity change, negative = growth inhibition, hits mostly inhibitors | DT40 Tdp1-/- hTDP1 cells, no CPT, ATP luminescence, 48 h | AID 686978, 2013; note: potency is the fitted concentration of half-maximal effect; nearly all actives have a fitted effect of over 55% in size
#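 Growth of hTDP1-complemented DT40 Tdp1-knockout cells is measured by ATP luminescence after at least 48 hr compound exposure at 37 °C, with DMSO substituting for the 20 nM CPT used in the parallel screen.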
# DT40 TDP1 CPT – growth inhibition of DT40 Tdp1-/-;hTDP1 cells with camptothecin (screen for TDP1 inhibitors); chicken DT40 Tdp1-/-;hTDP1 cells + 20 nM CPT, ATP luminescence, 48 h; Potency, µM (doses to about 46.2 µM), without a hit: top-dose activity change, negative = growth inhibition, hits mostly inhibitors; 420,000 tested, 12% active; note: potency is the fitted concentration of half-maximal effect; nearly all actives have a fitted effect of over 55% in size
#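 Cell growth measured by CellTiter-Glo luminescence after a minimum 48 h, 37 C compound exposure with 20 nM CPT in Tdp1-knockout DT40 cells stably expressing hTDP1, seeded 400/well; qHTS titration format.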
# IL1B secr inh – inhibitors of inflammasome signaling (IL-1 beta secretion); 360,000 tested, 4.7% active; THP-1 LPS/ATP IL-1B secretion, AlphaLISA, 16 h; hits give low values; activity change, % at 57.5 µM; in the data active = activity change below about -50%; inconclusive = mostly about -30% to -49%
#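 Secreted IL-1B measured by AlphaLISA bead assay after 16 h compound exposure of THP-1 cells; compounds (final up to 57.5 uM) added 1 h before LPS (250 ng/mL) and ATP (1.25 mM) stimulation; lower signal means less secretion.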
# Six1-Eya2 blk – inhibitors of human Six1/Eya2 interaction; activity change, % (concentration not given with the values); Q15475+O00167; AID 651725; AlphaScreen GST-Six1/His-Eya2 binding, biochemical; hits give low values; 360,000 tested, 0.56% active; in the data active = activity change below about -65%; inconclusive = mostly about -30% to -63%
# Target sequence (O00167 whole entry, looked up): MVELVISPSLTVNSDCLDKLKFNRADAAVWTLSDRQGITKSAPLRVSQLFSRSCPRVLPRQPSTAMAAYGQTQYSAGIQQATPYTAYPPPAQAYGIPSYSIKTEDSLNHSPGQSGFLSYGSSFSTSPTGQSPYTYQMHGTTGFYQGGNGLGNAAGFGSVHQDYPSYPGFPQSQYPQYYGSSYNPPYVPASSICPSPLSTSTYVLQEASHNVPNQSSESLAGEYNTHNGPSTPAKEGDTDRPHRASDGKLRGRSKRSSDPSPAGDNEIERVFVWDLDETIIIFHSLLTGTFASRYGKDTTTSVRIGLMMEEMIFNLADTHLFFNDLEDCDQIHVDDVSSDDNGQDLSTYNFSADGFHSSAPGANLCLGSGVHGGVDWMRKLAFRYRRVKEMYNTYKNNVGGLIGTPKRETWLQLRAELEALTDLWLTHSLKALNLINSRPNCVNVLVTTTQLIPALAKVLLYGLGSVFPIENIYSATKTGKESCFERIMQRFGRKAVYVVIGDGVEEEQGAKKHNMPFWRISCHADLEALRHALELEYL
# Target sequence (Q15475 whole entry, looked up): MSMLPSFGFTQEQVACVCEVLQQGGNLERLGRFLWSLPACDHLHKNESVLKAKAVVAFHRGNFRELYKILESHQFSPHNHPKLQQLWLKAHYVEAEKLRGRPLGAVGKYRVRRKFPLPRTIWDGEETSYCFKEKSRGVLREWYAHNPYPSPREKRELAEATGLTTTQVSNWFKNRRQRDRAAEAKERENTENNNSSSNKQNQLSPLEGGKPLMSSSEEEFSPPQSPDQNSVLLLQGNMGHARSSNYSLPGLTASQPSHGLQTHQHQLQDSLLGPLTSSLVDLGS
#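 GST-Six1 + His-Eya2 (5X stock: 250/500 nM); Tris pH 8.0, 300 mM NaCl, 0.05% BSA, 0.02% Tween 20; GSH donor/Ni acceptor beads; 1 h 37 °C dark; AlphaScreen readout.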
# TDP1 block – blocks human tyrosyl-DNA phosphodiesterase 1; recombinant TDP1, AlphaScreen DNA substrate cleavage; Potency, µM (titrated, usually from 130 µM), for inactives: at the highest dose activity change, negative = inhibition, hits mostly inhibitors; AID 485290; 350,000 tested, 0.28% active; note: potency is the fitted concentration of half-maximal effect; nearly all actives have a fitted effect of over 40% in size
#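 Signal: AlphaScreen proximity between streptavidin donor and anti-FITC acceptor beads on intact substrate. Reaction: Tdp1 1 nM, substrate 15 nM final, 5 min RT after 15 min compound preincubation.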
# Active calls of the source: *; i = inactive; ? = inconclusive; · = not tested or not shown; [ ] = remark or other dose. Shown are actives, neighbours in structure and some others; about 18% of the full set was active somewhere. Unless noted, calls come from the whole dose curve; as a rule, active = well fitted curve in the direction sought with a large enough effect; inconclusive = small, poorly fitted or top-dose-only effect, or another doubt; inactive = no such curve, though single readings can be large; an effect the other way counts as inactive or inconclusive. % is set by controls: 0 for no effect and ±100 for the full control effect.
SMILES,CtBP-E1A blk,DT40 TDP1 no CPT,DT40 TDP1 CPT,IL1B secr inh,Six1-Eya2 blk,TDP1 block
CCOC(=O)N1CCN(C(=O)c2ccc3c(c2)N(Cc2ccc(F)cc2)CCS3)CC1,-1.9,9.2µM*,8.2µM*,21.3,-21.0,·
COc1ccccc1C(C[N+](=O)[O-])c1c[nH]c2ccccc12 (stereo not given),-7.2,?,?,-88.9*,-16.0,1.2%
C/C(=N\NC(=O)c1ccc(CSc2cccc3cccnc23)cc1)C1CCCCC1,-10.1,-9.7%,12.6%,-4.4,-4.3,3.2%
Cc1ccc(NC(=O)CSCC(=O)N(C)Cc2c(F)cccc2Cl)cc1,-0.2,25.9µM*,18.4µM*,-12.9,-0.1,·
Cc1ccc(O)c(N=Nc2ccc(S(=O)(=O)N3CCOCC3)cc2)c1,?,-15.8%,2.4%,-5.1,?,3.6%
O=C(Nc1nc(-c2cc(F)ccc2F)cs1)C1=COCCO1,1.7,?,18.4µM*,-13.1,-0.1,0.2%
CCn1c(SCc2nc3ccccc3c(=O)[nH]2)nc2ccccc2c1=O,-13.1,?,-22.7%,2.3,-17.0,3.7%
O=C(c1cccs1)N1CCCC(N2CCN(c3cccc(C(F)(F)F)c3)CC2)C1 (stereo not given),-5.7,?,?,i,-2.3,3.7%
Cc1nn(-c2ccccc2)c2nc(C(F)F)cc(C(F)F)c12,36.9,-15.2%,-18.4%,-14.1,60.6,56.2µM*
COc1ccc(C(CC(=O)NCc2ccc(Cl)cc2)N2Cc3ccccc3C2=O)cc1OC (stereo not given),·,13µM*,18.4µM*,·,·,2.8%
Cc1oc2cc3oc(=O)c(CC(=O)O)c(C)c3cc2c1-c1ccccc1,·,2.7%,-7.5%,-3.1,11.0,·
COc1cc(/C=C(\C#N)c2ccccn2)ccc1OCc1ccccc1,21.4,?,20.6%,-4.4,19.5,-2.7%
Cc1ccccc1NC1=C(Cl)C(=O)N(C2CCCCC2)C1=O,0.0,?,?,-93.3*,11.0,0.0%
Cc1ccc(-c2c[n+](CC(=O)Nc3nc(-c4ccccc4)cs3)c3n2CCC3)cc1,-12.0,18.4µM*,14.6µM*,-27.8,-18.6,3.9%
CCC(C)c1ccccc1NC(=O)Cc1coc2cc3c(cc12)CCC3 (stereo not given),12.5,18.4µM*,?,-12.5,-1.6,-0.6%
CCc1ccc(Oc2c(C(F)(F)F)oc3c(CN4CCN(CC)CC4)c(O)ccc3c2=O)cc1,·,?,?,·,·,1.1%
CC(Oc1ccc(Br)cc1)C(=O)Nc1nc(-c2ccccn2)cs1 (stereo not given),?,3.26µM*,4.61µM*,-99.3*,-73.1*,1.9%
CN(C)CCCN(C(=O)c1ccc(S(=O)(=O)N2CCCCCC2)cc1)c1nc2cc3c(cc2s1)OCO3,-14.0,?,?,-11.7,-24.5,·
COc1ccc(CN2CCN(Cc3csc(C(C)=O)c3)CC2CCO)c(C)c1C (stereo not given),1.8,10.3µM*,-10.1%,-16.0,2.7,0.0%
CC(=O)Nc1cc(-c2ccc(N3CCN(C)CC3)cc2)cn2c(-c3ccc(S(C)(=O)=O)cc3)cnc12,-2.5,20.6µM*,14.6µM*,-23.7,-9.6,·
COc1ccc(OC)c(C(Cc2ccnc3ccccc23)Cc2ccnc3ccccc23)c1,·,12.6µM*,12.6µM*,·,·,·
COC(=O)Nc1nc2ccc(C(=O)c3ccccc3)cc2[nH]1,·,0.255µM*,0.36µM*,·,·,9.6%[56.1 µM]
CCCN(CC1CCCO1)C(=O)c1cc(COc2cccc(OC)c2)on1 (stereo not given),2.7,?,?,-4.8,2.7,0.4%
CCN(C(=O)c1ccc(C(=O)N(CC)c2ccccc2C)cc1)c1ccccc1C,·,16.4µM*,?,·,·,1.9%[2.28 µM]
CNc1nnc(Sc2ncccc2[N+](=O)[O-])s1,2.5,16.4µM*,8.2µM*,·,1.8,6.2%
SMILES,CtBP-E1A blk,DT40 TDP1 no CPT,DT40 TDP1 CPT,IL1B secr inh,Six1-Eya2 blk,TDP1 block
O=C1CC(NCCc2ccccc2)C(=O)N1CCc1ccccc1 (stereo not given),-6.0,-1.1%,3.9%,-2.1,-6.2,8.6%
COc1cccc(NC(=O)CN(C)C(C)C(=O)Nc2ccc(C(C)=O)cc2)c1 (stereo not given),-4.0,-0.2%,0.3%,-9.0,-0.1,-5.1%
COc1ccc(/C=N/Nc2nc3ccccc3[nH]2)cc1OC,1.4,?,?,-75.3*,-12.7,10.5%
CC(=O)N=c1nc(-c2ccccc2)n(-c2ccccc2)s1,·,?,-10.4%,·,·,·
COC(=O)C1CSC(c2ccc(Cl)cc2)N1C(=O)c1ccccc1 (stereo not given),·,18.4µM*,20.6µM*,53.3,-1.0,5.4%
COc1cccc(Nc2ncnc3sc(C)cc23)c1,·,?,?,13.2,0.7,-3.3%
COC(=O)CCc1n[nH]c(=O)[nH]c1=O,-5.0,-5.2%,-14.4%,1.2,-14.3,2.1%
COc1ccccc1CNC(=O)COC(=O)c1cc(S(=O)(=O)N2CCOCC2)ccc1Cl,0.0,?,-8.3%,8.7,19.7,·
CCN(CC)CCC(c1ccc2c(c1)OCO2)c1c(OC)cc(OC)c2c(C)cc(=O)oc12 (stereo not given),·,·,·,·,·,13.2%
CC(=O)/C(N=Nc1cccc(C(F)(F)F)c1)=C(\C)O,5.4,-14.0%,-24.1%,16.2,-4.6,5.0%
Oc1ccc(/C=C/c2ccccc2)c2cccnc12,·,·,·,·,·,1.5%
COc1ccc2c(c1OC)C(=O)OC2,-0.3,5.5%,13.8%,8.9,1.1,5.1%
CN1CCN(C(=O)CCN2C(=O)/C(=C/c3cccc(Br)c3)SC2=S)CC1,17.2,11.6µM*,?,-76.0*,5.3,·
Cc1ccc(C(=O)OCC(=O)c2ccc(CC(=O)N3CCOCC3)s2)cc1C,-1.2,-3.3%,-19.8%,47.1,-8.7,-17.3%
Cn1c(=O)c2c(nc(NCc3cccnc3)n2Cc2ccc(Cl)cc2)n(C)c1=O,-1.7,5.8µM*,?,?,-5.9,7.0%
COc1ccccc1N(CC(=O)NCCC1=CCCCC1)S(=O)(=O)c1ccccc1,1.8,?,?,-12.2,-1.3,6.0%
Cc1ccc(Nc2c(N)c(=O)oc3ccccc23)cc1,-6.5,25.9µM*,?,0.8,-6.3,6.2%[56.1 µM]
O=C(Nc1ccc2nc(-c3ccco3)c(-c3ccco3)nc2c1)NC1CC1,?,23.1µM*,20.6µM*,-2.1,-68.2*,3.16µM*
Cc1ccc(CNc2ccc(N3CCOCC3)cc2)cc1,-12.6,?,-21.5%,-14.2,?,·

# High-throughput results (PubChem BioAssay)
